Measurements from PubChem BioAssay (EPA / NIEHS).
Values joined by “and” are separate entries in the source; they are usually repeats but may differ in a detail not shown here. Equal values may be shown once. Results filed as inconclusive are left out. The source holds several records for some structures; these can differ, active in one and inactive in another. Active and inactive are the calls of the source. Rule for the calls, unless noted: active = hit-call score of the fitted dose curve at least 0.9, where 1 is the maximum; inactive = score below 0.9.

What was measured:
[1] = read-out: Interleukin 17A (IL17A), IL17A (gene 3605); test: BSK_BT_xIL17A: BioMAP Diversity Plus: BT Assay for Interleukin 17A (IL17A) Biomarker Activity (AID 2284229); settings: primary human B cells with PBMC
Outline: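 Luminex xMAP quantification of secreted IL-17A after 24 h chemical exposure of a primary human B cell/PBMC co-culture. Signal increases fitted relative to DMSO negative control.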

[2] = read-out: Tumor necrosis factor (Homo sapiens) (UniProt P01375); test: BSK_BT_xTNFa: BioMAP Diversity Plus: BT Assay for Tumor necrosis factor alpha (TNF-alpha) Biomarker Activity (AID 2284230); settings: primary human B cells with PBMC
Outline: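 B cells with PBMC in co-culture, dosed and sampled at 24 h; secreted TNF-alpha measured by Luminex xMAP bead assay. Activity fitted in the gain direction against DMSO as negative control and baseline.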

[3] = read-out: Vascular cell adhesion molecule 1 (VCAM1), VCAM1 (gene 7412); test: BSK_MyoF_VCAM1: BioMAP Diversity Plus: MyoF Assay for Vascular cell adhesion molecule 1 (VCAM1) Biomarker Activity (AID 2284231); settings: primary human lung fibroblasts
Outline: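 ELISA readout of VCAM-1 on human lung fibroblast cultures 24 hours after dosing, analyzed for signal gain relative to DMSO. Overt cytotoxicity was checked by sulforhodamine B total-protein staining in parallel cultures.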

[4] = read-out: Collagen I, COL1A1 (gene 1277); test: BSK_MyoF_CollagenI: BioMAP Diversity Plus: MyoF Assay for Collagen I Biomarker Activity (AID 2284238); settings: primary human lung fibroblasts
Outline: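 Collagen I levels measured by ELISA on human lung fibroblast cultures 24 h post-dosing, with curve fitting in the positive direction relative to DMSO; SRB staining of parallel wells marked cytotoxicity.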

[5] = read-out: Collagen III, COL3A1 (gene 1281); test: BSK_MyoF_CollagenIII: BioMAP Diversity Plus: MyoF Assay for Collagen III Biomarker Activity (AID 2284239); settings: primary human lung fibroblasts
Outline: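 Collagen III biomarker quantified by ELISA in human lung fibroblast cultures 24 h after dosing. Activity fitted in the positive direction against DMSO as baseline.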

[6] = read-out: Interleukin 17F (IL17F), IL17F (gene 112744); test: BSK_BT_xIL17F: BioMAP Diversity Plus: BT Assay for Interleukin 17F (IL17F) Biomarker Activity (AID 2284243); settings: primary human B cells with PBMC
Outline: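 Human B cells co-cultured with PBMC; secreted IL-17F quantified by LumineX xMAP 24 hours after chemical dosing. Activity fitted in the positive direction against DMSO negative control as baseline.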

[7] = read-out: Actin alpha 1 (ACTA1), ACTA1 (gene 58); test: BSK_MyoF_ACTA1: BioMAP Diversity Plus: MyoF Assay for Actin alpha 1 (ACTA1) Biomarker Activity (AID 2284244); settings: primary human lung fibroblasts
Outline: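 MyoF fibroblast system (human lung); a-SMA quantified via ELISA at 24 h; DMSO-normalised, gain-of-signal endpoint.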

[8] = read-out: Interleukin 2 (IL2), IL2 (gene 3558); test: BSK_BT_xIL2: BioMAP Diversity Plus: BT Assay for Interleukin 2 (IL2) Biomarker Activity (AID 2284245); settings: primary human B cells with PBMC
Outline: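 Co-cultures of primary human B cells and PBMC are treated with chemical and sampled at 24 h. IL-2 secretion is quantified by Luminex xMAP, with DMSO-treated wells as baseline.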

[9] = read-out: Basic fibroblast growth factor (bFGF), FGF2 (gene 2247); test: BSK_MyoF_bFGF: BioMAP Diversity Plus: MyoF Assay for Basic fibroblast growth factor (bFGF) Biomarker Activity (AID 2284246); settings: primary human lung fibroblasts
Outline: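 Fibroblasts from human lung, 24 h dosing. bFGF by ELISA; gain of signal over DMSO.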

[10] = read-out: Collagen IV, COL4A1 (gene 1282); test: BSK_MyoF_CollagenIV: BioMAP Diversity Plus: MyoF Assay for Collagen IV Biomarker Activity (AID 2284247); settings: primary human lung fibroblasts
Outline: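 Lung fibroblasts (human primary) treated with chemicals were assayed after 24 h for Collagen IV using an ELISA, with DMSO serving as negative control and baseline for a positive-direction fit.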

[11] = read-out: Monokine induced gamma interferon (MIG), CXCL9 (gene 4283); test: BSK_KF3CT_MIG: BioMAP Diversity Plus: KF3CT Assay for Monokine induced gamma interferon (MIG) Biomarker Activity (AID 2284248); settings: primary human keratinocytes with fibroblasts
Outline: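 Parallel cultures were stained with SRB (560 nm) to check cytotoxicity. MIG was quantified by ELISA in a primary human skin keratinocyte/fibroblast co-culture 24 h post-dosing, with gain of signal fitted relative to DMSO.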

[12] = read-out: Vascular cell adhesion molecule 1 (VCAM1), VCAM1 (gene 7412); test: BSK_BF4T_VCAM1: BioMAP Diversity Plus: BF4T Assay for Vascular cell adhesion molecule 1 (VCAM1) Biomarker Activity (AID 2284249); settings: primary human bronchial epithelial cells with fibroblasts
Outline: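 Cell-surface VCAM-1 quantified by ELISA after 24 h chemical exposure of human bronchial epithelial/dermal fibroblast co-cultures, with SRB staining in parallel wells for cytotoxicity; DMSO baseline, positive-direction fitting.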

[13] = UKN2_HCS_IMR90_cell_viability: Viability Assessment in the University of Konstanz (UKN) Leist Lab Neural Crest Cell Migration Assay in human induced IMR90 Pluripotent Stem Cells (UKN2) (AID 2284233);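 note: cells exposed to compound for 24 h after a 24 h migration phase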
Outline: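 Viability read as calcein-AM fluorescence by high-content imaging, Hoechst co-stain, 30 min. Human iPSC (IMR90) neural crest cells had migrated 24 h into stopper-defined gaps before 24 h chemical exposure. Fitted bidirectionally relative to DMSO.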

[14] = CCTE_Mundy_HCI_Cortical_NOG_NeuronCount: CCTE's Neurite Outgrowth Assay in rat cortical cells for Neuron Count, Mundy Lab (AID 2284236; active = hit-call score of the fitted dose curve at least 0.9, where 1 is the maximum;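 note: neurons counted by imaging betaIII-tubulin and Hoechst stained cortical cells; cells exposed to compound for about 48 hours before fixation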)
Outline: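 Read-out: neuron number by high-content imaging of betaIII-tubulin (Alexa Fluor-488) and Hoechst-labelled rat primary cortical cells.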

[15] = CCTE_Mundy_HCI_hNP1_Casp3_7: CCTE's Caspase-Glo 3/7 Assay in human neuroprogenitor cells for Apoptosis, Mundy Lab (AID 2284240)
Outline: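 Luminescent caspase-3/7 readout, 26.5 h post-dose, in human neural progenitor cells from WA09 embryonic stem cells. Cells grew 40–44 h at 37 °C, 5% CO2 before chemical addition. Activity analysed as signal increase over DMSO baseline.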

[16] = CCTE_Mundy_HCI_hNP1_CellTiter: CCTE's Cell Titer-Glo 2 Assay in human neuroprogenitor cells for Viability, Mundy Lab (AID 2284241; active = hit-call score of the fitted dose curve at least 0.9, where 1 is the maximum;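 for AC50: a hit is a drop in ATP luminescence versus DMSO meaning reduced viability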)
Outline: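 Viability read as luminescent ATP content (CellTiter-Glo, 30 min room temperature) twenty-four hours after dosing, relative to DMSO. Cells: WA09-derived hNP1 neuroprogenitors on poly-L-ornithine/laminin, plated 40 to 44 hours before chemical.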

[17] = CCTE_Mundy_HCI_Cortical_Synap_Neur_Matur_NeuronCount: CCTE's Synaptogenesis and Neurite Maturation Assay in rat cortical cells for Neuron Count, Mundy Lab (AID 2284242; active = hit-call score of the fitted dose curve at least 0.9, where 1 is the maximum;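 for AC50: hits reduce neuron count versus DMSO baseline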)
Outline: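 Measured at DIV 12: fluorescently labelled neurons (Hoechst nuclei, MAP2) in rat primary cortical cultures, counted by high-content imaging. AraC suppressed glia from DIV 5; DMSO served as negative control.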

[18] = CCTE_Mundy_HCI_Cortical_NOG_BPCount: CCTE's Neurite Outgrowth Assay in rat cortical cells for Branch Point Count, Mundy Lab (AID 2284237);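 for AC50: branch points counted about two days after chemical exposure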
Outline: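 Measured 50.33 h after dosing, this morphology endpoint uses rat primary cortical cultures labelled for betaIII-tubulin. Branch points are quantified by high-content imaging, with DMSO as negative control and baseline.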

[19] = TAMU_HCS_1.5hr_SingleDonor1434_Cytotoxicity: Cytotoxicity Assessment using High-content Screening (HCS) Fluorescent Imaging for the Texas A&M University (TAMU) 1.5-hr Human Induced Pluripotent Stem Cell (iPSC)-derived Cardiotoxicity Assay (AID 2284234; active = hit-call score of the fitted dose curve at least 0.9, where 1 is the maximum)
Outline: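 Nuclear counts from Hoechst 33342 imaging define cytotoxicity here, with EC10 (10% cell-count loss relative to DMSO) as point of departure. iPSC cardiomyocytes received 0.2-100 uM test chemical in 0.5% DMSO for 1.5 h at 37 C.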

[20] = TAMU_PeakParms_SingleDonor1434_QT: Texas A&M University (TAMU) 1.5-hr Human Induced Pluripotent Stem Cell (iPSC)-derived Cardiomyocytes Calcium (Ca+2) Flux Assay for Cardiotoxicity: QT (decay-rise ratio) (AID 2284235; active = hit-call score of the fitted dose curve at least 0.9, where 1 is the maximum)
Outline: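 Decay/rise ratio of calcium-flux fluorescence scored after 90 min exposure (37C) of donor 1434 iPSC cardiomyocytes to 0.2–100 uM (0.5% DMSO). Beat-cessation and severe-notch points removed; POD is EC05, a 5% rise over DMSO.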

Measured: AC50

Sequence of Tumor necrosis factor (Homo sapiens) (P01375 whole entry, looked up): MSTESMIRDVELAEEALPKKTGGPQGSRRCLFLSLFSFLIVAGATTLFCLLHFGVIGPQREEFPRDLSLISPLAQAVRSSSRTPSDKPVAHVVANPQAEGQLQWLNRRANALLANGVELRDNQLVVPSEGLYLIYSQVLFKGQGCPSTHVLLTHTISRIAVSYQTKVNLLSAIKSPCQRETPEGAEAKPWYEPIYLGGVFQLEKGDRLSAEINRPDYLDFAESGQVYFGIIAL

O=C(O)C(F)(F)C(F)(F)C(F)(F)C(F)(F)C(F)(F)F
inactive: [1] | [2] | [3] | [4] | [5] | [6] | [7] | [8] | [9] | [10] | [11] | [12]

CCOP(=S)(OCC)SCSC(C)(C)C
inactive: [13] | [15] | [16]
active: [14] 68.1 µM | [17] 9.92 µM and 25.5 µM

ClC1=C(Cl)[C@]2(Cl)[C@@H]3[C@@H](Cl)[C@H]4O[C@H]4[C@@H]3C1(Cl)C2(Cl)Cl
active: [14] 34.2 µM | [18] 9.79 µM | [15] 30.3 µM | [16] 35.9 µM | [17] 7.22 µM

O=C(O)C(F)(F)C(F)(F)C(F)(F)C(F)(F)C(F)(F)C(F)(F)C(F)(F)C(F)(F)F
active: [2] 49.8 µM | [3] 30 µM and 42.6 µM | [4] 37.9 µM and 34.1 µM | [5] 46.8 µM and 47.6 µM | [7] 30 µM and 40.3 µM | [10] 18.9 µM and 13.9 µM | [12] 12.9 µM and 11 µM
inactive: [1] | [2] | [6] | [8] | [9] | [11]

O=S(=O)(O)C(F)(F)C(F)(F)C(F)(F)C(F)(F)F
inactive: [1] | [2] | [3] | [13] | [14] | [18] | [4] | [5] | [15] | [16] | [6] | [7] | [8] | [9] | [10] | [11] | [12]

NS(=O)(=O)C(F)(F)C(F)(F)C(F)(F)C(F)(F)C(F)(F)C(F)(F)C(F)(F)C(F)(F)F
active: [1] 46.5 µM | [2] 46.3 µM and 25 µM | [3] 20.2 µM and 26.5 µM | [4] 22.6 µM | [5] 26.2 µM and 28.7 µM | [6] 35.5 µM and 45.9 µM | [7] 10.9 µM and 12 µM | [9] 45.6 µM and 45.4 µM | [10] 7.27 µM and 7.31 µM | [11] 27.9 µM and 51.6 µM | [12] 24.8 µM and 23.3 µM
inactive: [1] | [15] | [8]

ClC1=C(Cl)[C@]2(Cl)[C@@H]3[C@@H]4C[C@@H]([C@H]5O[C@@H]45)[C@@H]3[C@@]1(Cl)C2(Cl)Cl
inactive: [19] | [20]
active: [14] 21.7 µM | [15] 15 µM | [17] 25 µM

O=S(=O)(O)C(F)(F)C(F)(F)C(F)(F)C(F)(F)C(F)(F)C(F)(F)F
inactive: [1] | [2] | [3] | [13] | [14] | [18] | [4] | [5] | [15] | [16] | [6] | [7] | [8] | [9] | [10] | [11] | [12]

Sc1ccccc1
inactive: [1] | [2] | [3] | [4] | [5] | [6] | [7] | [8] | [9] | [10]

O=C(O)C(F)(F)C(F)(F)C(F)(F)C(F)(F)C(F)(F)C(F)(F)C(F)(F)C(F)(F)C(F)(F)F
inactive: [1] | [2] | [15] | [16] | [6] | [8]
active: [1] 37.8 µM | [3] 48.6 µM and 44.7 µM | [4] 15.8 µM and 18.9 µM | [5] 26.2 µM and 19.1 µM | [7] 45.3 µM and 23.6 µM | [9] 56.9 µM and 55.4 µM | [10] 7.07 µM and 7.44 µM | [11] 50.1 µM and 45.2 µM | [12] 11.8 µM and 14.2 µM

COc1ccc(O)c(C(C)(C)C)c1
inactive: [18] | [15] | [16] | [17] | [11]

CO/C=C(/C(=O)OC)c1ccccc1COc1cccc(C(F)(F)F)n1
active: [13] 50 µM | [14] 2.81 µM | [18] 1.28 µM | [15] 21.7 µM | [16] 81.5 µM | [17] 0.935 µM

C=CC(N)=O
inactive: [20] | [18] | [15] | [16] | [17]

Oc1c(Cl)c(Cl)c(Cl)c(Cl)c1Cl
inactive: [1] | [2] | [6] | [8]
active: [3] 2.41 µM | [4] 2.58 µM | [5] 4.07 µM | [7] 10.3 µM | [9] 33.5 µM | [10] 30.6 µM
